The text below walks through data of the supplement of paper PMC6555819.

For this experiment, the system named is VDR:RXRa (NR concentration 270 nM, RXRa partner concentration 90 nM). Briefly: PBM binding z-score (relative to random genomic background probes); higher = stronger binding; sequences stand for … in GC…GCGATTGACAGCGTAGAATGAAGG
How it is done:
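Protein-binding microarray (Agilent 4x180K custom design, double-stranded 60-nt probes: 5' GC cap, 34-nt variable region, 24-nt constant primer region; full probe sequence given). Purified or IVT nuclear receptor:RXRα heterodimers (3:1 NR:RXRα, mostly 270:90 nM) or homodimers were incubated for 1 h in PBS with 2% milk and no ligand, then detected with Alexa488 antibodies. Fluorescence from o1-orientation probes (~5 replicates averaged) was converted to z-scores against 500 random hg19 background probes. Variable regions are seed direct-repeat (DR0–DR5) sites, all their single-nucleotide variants and half-site ablations.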
Sequence CCTACTGGGCCACAAAAGGTCATTGATTCAGTGA showed a PBM binding z-score of 3.98. TCAGACACGTGAAGGTAACTCAGGTACGCAGTCG showed a PBM binding z-score of 0.881.

The sequence ATCTCTAGGTAACACTCAGTTCAGTGAAGAACGC came in with a PBM binding z-score of 1.97.

On to AGTCAAGGTTCAGGACGAGGTAACGTAAAGCACG, for which the PBM binding z-score is 2.03. As to TGGCAAAGTTCAAAGGTAACGTAAGTATCCACAC, the PBM binding z-score worked out at 5.01. GGAACGAGGGCGAAGTTGATAGCATCTGTCGACG: the PBM binding z-score is -0.285. The value for ATCTCTAGGTAAAGATAGTTGAGTGAATGCAAAT was 0.375. In turn, ACTAGTTGGTCAGCTGAGGTCACAAACAATTCGG registered a PBM binding z-score of 4.24. The same measure for ACAGACAGGTGATGAAGGTAACGCAGGCTATCAT: -0.0633.

As to GCTTACGGGTCAATGGTTATAGCATGAATAGAAT, the PBM binding z-score was 2.99. With CCTTCTAGGTCATGGTCAGCTAATCTACAGTATG, the PBM binding z-score is 2.07. As for CGTCCAAGGTCAACGTCAGTGAAAGAGACTCGAA, the PBM binding z-score is 4.05. The sequence CGTCCAAGGTCAGCAGGTCATTGAAAGCGACGTG came in with a PBM binding z-score of 4.67. For CCTCGGAGGACAACAGGACGTCAGAGCTGCCAGA, the PBM binding z-score is -0.499. The same measure for CCAACTGGGCCATTCAGAGGTCATTGATCATATG: 3.92; for TCTGCTAGGTCAACGATGGCCAGCTAATCTGCTA: 1.13. Consider CAACCTAGGTCACAGAGGTCAAAGTCCGTGCGTA, for which the PBM binding z-score was determined as 8.21. In turn, GGAACGAGGGCATTCGAGCTGATAGCATGGCGAT returned a PBM binding z-score of 0.809.

With GGAACGAGGGCAAAGTTGATGGCATCTGTCGACG, the PBM binding z-score is 1.51. The same measure for TCATATAGGTAAACAGGCGAAAGTCCGTAAGTTA: 1.13; for ATCTCTAGGTAAGACTCAGTTAAGTGAAGAACGC: 0.511; for CATACAGAGTCAGCTAGGCCAGAGTAGGGACGGC: -0.518. CGTCCAAGGTCATAGGAAGTCAGTGAAGACAGAT displayed a PBM binding z-score of 4.21. With AGTCAAAGTTCAGGACGCGGTAACGTAAAGCACG, the PBM binding z-score was determined as 2.37.

Turning to TCTTGTAGATCAGCAGGATAAGAAAGCTGGCCAA, the PBM binding z-score was -0.113. ATCTCTCGGTAAAGATAGTTCAGTGAATGCAAAT returned a PBM binding z-score of 0.595. As to ATATGTAGGTTAGATCCGGGTCATTCAGGCTATG, the PBM binding z-score was 3.5. In turn, ATCGAAAGGTCGACGTGAGTATAGAGAAAGGGAA yielded a PBM binding z-score of 2.53.

CCTAGCAGGCCAATCTGGGTCACGCAAGGCTTGA registered a PBM binding z-score of 1.14. Regarding ATATGTAGGTTACATCCGGGTCCTTCAGGCTATG, the PBM binding z-score was determined as 0.695. As for TAACCAAGGTGAAAGGTCGTTGATGCACGCCTTG, the PBM binding z-score stood at 3.38. The same measure for CGTCCAAGGTCAGAGTGGTCAGTGAATGCCGAGT: 3.87; for TCAGACAGGTGAAGGTAACTCGGGTACGCAGTCG: 1.45; for TCATATAGGTAAATGCGAGGTGAAAGTCCGATCT: 1.32.

Turning to TAGCCTAGGTCATTCAGGGGCCCGTATAGAAAGC, the PBM binding z-score stood at 2.51. With CCTATTAGTTGACCATAAGGCCAACCGAAGCTCG, the PBM binding z-score was determined as 0.724.

Regarding AGAATGAGGTTATACGTAGCTCAGGGAAGAAAGT, the PBM binding z-score was 1.2. As for GATACAGGGTCAGCTAGGGGCCAGAGTATGGAAA, the PBM binding z-score came to 3.31. On to TCTTGTAGATCAATAGAGGTTTAGAAAGTGCGCT, for which the PBM binding z-score was 0.618.

As to CTCGAAAGGTCGTGCTCAGGTGAATATACCAAAC, the PBM binding z-score was 3.77.
